# PubChem BioAssay AID2284386 (EPA ToxCast)
# Activity calls are given as the source filed them. How the source made its calls: active means hit-call score of the fitted dose curve at least 0.9, where 1 is the maximum; inactive means score below 0.9.
# Molecular target: Peroxisome proliferator-activated receptor gamma (Homo sapiens) (UniProt P37231)
# Experiment: ERF_FR_NR_COA_hPPARG: Eurofins (ERF) Nuclear Receptor (NR) Functional Coactivator Assay for human Peroxisome Proliferator-activated Receptor gamma (PPARg) Agonism, conducted at France lab site
# Experimental: ERF_FR_NR_COA_hPPARG is a biochemical, single-readout assay that uses extracted gene-proteins in a cell-free assay. Measurements were taken 2 hours after chemical dosing in a 384-well plate. See PPARgamma Human NHR Functional Agonist Coactivator Assay, Cerep.ERF_FR_NR_COA_hPPARG is an assay component calculated from the ERF_FR_NR_COA_hPPARG assay. It is designed to measure FRET using a type of binding reporter as detected by fluorescence intensity of Rosiglitazone with fluorimetry technology.Data from the assay component ERF_FR_NR_COA_hPPARG was analyzed at the assay endpoint, ERF_FR_NR_COA_hPPARG, in the positive analysis fitting direction relative to DMSO as the negative control and baseline of activity. Using a type of binding reporter, gain-of-signal activity can be used to understand changes in binding as they relate to gene PPARG. […]
# Test compound and/or vehicle is incubated with the 2 nM receptors and coactivator peptide for 180 minutes at room temperature. Determination of the amount of complex formed is read spectrofluorimetrically (excitation: 337 nm, emission: 520/490 nm). Test compound-induced increase fluorescence by 50 percent or more (>/=50%) relative to 1 uM GW1929 response indicates possible PPARgamma receptor agonist activity. […]
# Chain of Peroxisome proliferator-activated receptor gamma (Homo sapiens) (P37231 whole entry, looked up): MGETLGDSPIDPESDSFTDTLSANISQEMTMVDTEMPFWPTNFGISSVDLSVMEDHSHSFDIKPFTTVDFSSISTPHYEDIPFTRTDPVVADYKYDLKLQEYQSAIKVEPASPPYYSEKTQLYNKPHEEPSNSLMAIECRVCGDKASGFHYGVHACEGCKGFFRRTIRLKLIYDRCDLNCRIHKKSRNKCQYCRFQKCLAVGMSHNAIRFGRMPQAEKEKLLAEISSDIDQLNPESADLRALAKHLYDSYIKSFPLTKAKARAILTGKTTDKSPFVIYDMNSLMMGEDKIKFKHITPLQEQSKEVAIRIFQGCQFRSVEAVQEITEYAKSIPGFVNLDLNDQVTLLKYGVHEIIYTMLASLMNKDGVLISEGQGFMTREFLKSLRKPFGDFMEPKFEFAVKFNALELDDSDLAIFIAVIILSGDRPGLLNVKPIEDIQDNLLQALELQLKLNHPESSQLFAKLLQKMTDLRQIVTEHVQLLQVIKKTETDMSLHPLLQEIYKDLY
structure (smiles),measurement,value
O=S(=O)(O)C(F)(F)C(F)(F)C(F)(F)C(F)(F)C(F)(F)C(F)(F)C(F)(F)C(F)(F)F,outcome,inactive
